Inconclusive results are not listed. A number with no mark means an inactive call. Calls of active or inactive are those of the source. The call rests on the fitted dose curve; in most records, active means well fitted inhibition curve with a large enough effect in the repeat runs; inconclusive means weak or mixed curves; inactive means no such curve, though single readings can be large or run the other way.
On the % scale 0 is the no-effect control and ±100 the full control effect; potency means the concentration at half of the fitted maximal effect.

Chain of Estrogen receptor (Homo sapiens) (P03372 whole entry, looked up): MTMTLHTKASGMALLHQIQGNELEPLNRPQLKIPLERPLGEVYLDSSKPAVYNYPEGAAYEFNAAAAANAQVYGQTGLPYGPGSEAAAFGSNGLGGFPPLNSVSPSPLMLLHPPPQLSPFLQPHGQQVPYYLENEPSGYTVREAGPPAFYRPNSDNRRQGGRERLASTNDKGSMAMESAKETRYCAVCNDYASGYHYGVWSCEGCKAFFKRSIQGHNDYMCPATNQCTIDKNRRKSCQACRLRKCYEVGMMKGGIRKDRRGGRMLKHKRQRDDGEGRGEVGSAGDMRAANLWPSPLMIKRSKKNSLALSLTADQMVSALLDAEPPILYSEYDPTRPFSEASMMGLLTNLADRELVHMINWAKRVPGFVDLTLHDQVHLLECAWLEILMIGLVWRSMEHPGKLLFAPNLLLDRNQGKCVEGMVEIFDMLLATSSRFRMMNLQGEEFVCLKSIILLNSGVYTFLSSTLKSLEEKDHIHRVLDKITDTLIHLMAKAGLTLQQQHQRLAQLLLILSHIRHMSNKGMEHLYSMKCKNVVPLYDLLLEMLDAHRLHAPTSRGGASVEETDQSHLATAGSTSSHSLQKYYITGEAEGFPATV

This experiment has as its target Estrogen receptor (Homo sapiens) (UniProt P03372). As to the kind of experiment: qHTS assay to identify small molecule antagonists of the estrogen receptor alpha (ER-alpha) signaling pathway using the BG1 cell line in the presence of 0.1 nM 17-beta-estradiol (AID 1259244). Further: nearly all actives have a fitted effect of over 50% in size. Conditions: VM7Luc4E2 (BG1) ERE-luciferase, antagonist mode, 0.1 nM E2, 22 h; series mostly up to 92.4 µM; activity change, negative = inhibition: at the top concentration. From the text:
National Center for Advancing Translational Sciences [NCATS]
NIH Chemical Genomics Center [NCGC]
U.S. Environmental Protection Agency [EPA]
National Institutes of Environmental Health Sciences [NIEHS]
National Toxicology Program [NTP]
U.S. Food and Drug Administration [FDA]
Estrogen receptor (ER), a member of the nuclear hormone receptor plays an important role in development, metabolic homeostasis and reproduction. Two subtypes of ER, ER-alpha and ER-beta, have similar expression patterns with some uniqueness in both types. Endocrine disrupting chemicals (EDCs) and their interactions with steroid hormone receptors like ER causes disruption of normal endocrine function. Therefore, it is important to understand the effect of environmental chemicals in ER signaling pathway. For identifying ER antagonists, VM7Luc4E2 cell line was used to screen against Tox21 compound libraries.
VM7Luc4E2 cell line (provided by Denison MS, University of California) endogenously express full-length ER-alpha and is stably transfected with a plasmid containing four estrogen responsive elements (ERE) upstream of a luciferase reporter gene. The current screening for identification of ER-alpha inhibitors against Tox21 compound libraries used lower concentration (0.1 nM) of 17beta-Estradiol as a stimulator.
Tox21 Assay Protocol Summary:
VM7Luc4E2 cells were cultured in phenol red free assay medium containing 10% charcoal stripped FBS for 5 days prior to the assay. The cells were dispensed at 4,000 cells/well in 4 uL of assay medium into white wall/solid-bottom 1536-well plates (Corning Life Sciences, Corning, NY) using a Multidrop Combi (ThermoFisher Scientific, Waltham, MA) dispenser. After the assay plates were incubated at 37C and 5% CO2 for 24 hr, 23 nL of compounds dissolved in DMSO, positive controls or DMSO only was transferred to the assay plates by a Pintool station (Kalypsys, San Diego, CA). The transfer of compounds was followed by the addition of 1 uL of 0.1 nM (final concentration) agonist (17beta-Estradiol)/assay medium using a Flying Reagent Dispenser (FRD, Aurora Discovery, San Diego, CA). The plates were incubated at 37C and 5% CO2 for 22 hr. For luciferase reporter gene assay, 4 uL of ONE-Glo reagent (Promega Corporation, Madison, WI) was added to each well using the FRD and after 30 min incubation at room temperature luminescence intensity was measured using ViewLux plate reader (PerkinElmer, Shelton, CT).
A general note: Quantitative high-throughput screening tests each substance at several concentrations.
For the compound `COc1ccc2[nH]c(S(=O)Cc3ncc(C)c(OC)c3C)nc2n1` (stereo not given), the “activity change, negative = inhibition” value is -1.97% [at 42.5 µM].

For `CCCCCCCCCCCCCCC1CO1` (stereo not given), the “activity change, negative = inhibition” value was 13.7%.

Consider `NC1CCN(c2nc3c(cc2F)c(=O)c(C(=O)O)cn3-c2ccc(F)cc2F)C1` (stereo not given), for which the “activity change, negative = inhibition” value was -17.1% [at 42.5 µM].

On to `NC(N)=N/N=C/c1c(Cl)cccc1Cl`, for which the “activity change, negative = inhibition” value is -6.91% [at 42.5 µM]. Turning to `C=CC[N+]1([C@H]2C[C@H]3[C@@H]4CC[C@H]5C[C@H](OC(C)=O)[C@@H](N6CCCCC6)C[C@]5(C)[C@H]4CC[C@]3(C)[C@H]2OC(=O)CC)CCCCC1`, the “activity change, negative = inhibition” value was 8.74% [at 42.5 µM]. With `CC(C)NCC(O)COc1ccc(CC(N)=O)cc1` (stereo not given), the “activity change, negative = inhibition” value is -2.46%. The same measure, in the same setting: as for `CCC(C)N(C)C(=O)c1cc2ccccc2c(-c2ccccc2Cl)n1` (stereo not given), the figure is -12.5% [at 42.5 µM]. Consider `CC(=O)OCCc1ccccc1`, for which the “activity change, negative = inhibition” value was 6.09%. On to `CC/C(=C\C(=N/O)C(N)=O)C(C)[N+](=O)[O-]` (stereo not given), for which the “activity change, negative = inhibition” value was -0.2%. `O=C(Nc1ccccc1)OCC(CN1CCCCC1)OC(=O)Nc1ccccc1` (stereo not given): the “activity change, negative = inhibition” value was 0.318% [at 42.5 µM].

Regarding `CCc1nn(C2CCCCC2)c2cc(C3(C#N)CCC(C(=O)O)CC3)ccc12` (stereo not given), the “activity change, negative = inhibition” value is -33.9%. The same measure, in the same setting: as for `CC(C)(Oc1ccc(Cl)cc1)C(=O)OCCCOC(=O)C(C)(C)Oc1ccc(Cl)cc1`, the figure is -1.97% [at 42.5 µM].

Regarding `Cc1occc1S`, the “activity change, negative = inhibition” value was 0.306%. As to `CCCCCCCCN(C)C`, the “activity change, negative = inhibition” value was 2.09%. The same measure, in the same setting: to `CCC(=O)OC(C)(C)C1CC=C(C)CC1` (stereo not given) belongs -6.77%; to `C=Cc1c(C)c2cc3[nH]c(cc4nc(cc5nc(cc1[nH]2)C(C)=C5CCC(=O)O)C(CCC(=O)O)=C4C)c(C)c3C=C`, 2.7% [at 42.5 µM]. Same read-out and setting: as for `COC(=O)C(C)=O`, the figure is 3.95%; as for `Cn1c(=O)c2c(ncn2CC(O)CO)n(C)c1=O` (stereo not given), 7.82% [at 42.5 µM]. On the same count and under the same terms, to `NCCCN(CCO)CCO` belongs 3.64%. Turning to `N[C@H]1C(O)O[C@H](CO)[C@H](O)[C@@H]1O` (stereo not given in full), the “activity change, negative = inhibition” value is 1.1%. Still for that read-out and setting: to `O=C(NS(=O)(=O)/C=C/c1cccs1)c1ccc(F)cc1Br` belongs 50.2%; to `CCCCCOC(=O)c1ccc(O)cc1`, -13.9%. Same read-out and setting: as for `O=C(c1ccc(O)cc1)c1ccc(O)cc1`, the figure is 20.3%; as for `CCCCCCCCC(CO)CCCCCC` (stereo not given), 1.18%; as for `C=C(C)C(=O)OCCOc1ccccc1`, 8.3%. With `CN(C)CCCOc1nn(Cc2ccccc2)c2ccccc12`, the “activity change, negative = inhibition” value is -21.3% [at 42.5 µM]. As for `CC1=CC(=O)/C(=C(/C)O)C(=O)O1`, the “activity change, negative = inhibition” value is 1.29%.

As to `CCOc1nc2cccc(C(=O)O)c2n1Cc1ccc(-c2ccccc2-c2nn[nH]n2)cc1`, the “activity change, negative = inhibition” value was -0.298% [at 42.5 µM]. On the same count and under the same terms, as for `Cc1ccc(C(N)=O)cc1N`, the figure is 1.25%; as for `N#CCc1cccc(C(F)(F)F)c1`, -12.3%; as for `Cc1cccc(OCCOc2cccc(C)c2)c1`, 23.4%. `COCCO`: the “activity change, negative = inhibition” value is 4.74%. On the same count and under the same terms, as for `CCCCOc1cc(C(=O)OCCN(CC)CC)ccc1N`, the figure is 0.924% [at 42.5 µM]; as for `FC(F)(F)C(F)(F)C(F)(F)C(F)(F)C(F)(F)C(F)(F)CCI`, 11.5% [at 42.5 µM]. Consider `O=S(=O)(O)c1ccc(O)c2ncccc12`, for which the “activity change, negative = inhibition” value is -16.7%. As to `Cc1cccc(Oc2ccccc2)c1`, the Potency was 66.8 µM (active).

`CC(C)(C)c1ccc(OCC2CO2)cc1` (stereo not given): the “activity change, negative = inhibition” value is -23.4%. On to `C=CCCCCCC`, for which the “activity change, negative = inhibition” value was -13.9%. As to `Oc1ccc(Sc2ccc(O)cc2)cc1`, the “activity change, negative = inhibition” value is -24.7%. As to `C=C(C)C(=O)OCCN(C)C`, the “activity change, negative = inhibition” value is -7.77%.
